CtBP-E1A blk: CtBP/E1A binding inhibition. AlphaScreen GST-E1A/His-CtBP binding, 1536-well; stronger effect = lower value. activity change, % (concentration not given with the values). 0.49% of 340,000 active. AID 651724; in the data active means activity change below about -65%; inconclusive means mostly about -30% to -63%
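GST-E1A and His-tagged CtBP (125 nM each as 5X stock) were preincubated with pin-transferred compound for 2 h at 37 °C in the dark, then glutathione donor and nickel acceptor beads were added for 1 h before AlphaScreen reading.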
HP1b binding inh: inhibitors of HP1-beta chromodomain binding to methylated histone tails | AlphaScreen HP1-beta / biotin-H3K9me3 peptide binding | Potency, µM (titrated, usually from 114 µM), most hits filed as inhibitors | 0.56% of 390,000 active | AID 540317; further: nearly all actives have a fitted effect of over 70% in size
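Compound inhibition of the preformed complex between 50 nM HP1-beta and 50 nM biotinylated H3K9me3 peptide was read by AlphaScreen. Buffer was PBS pH 7.4 with 0.01% Tween-20. Incubations ran 30 min at room temperature, with 10 ug/mL donor/acceptor beads.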
JMJD2A Tudor inh: inhibitors of human JMJD2A Tudor domain; O75164; AlphaScreen JMJD2A-Tudor / H3K4me3 peptide binding; Potency, µM (doses to about 114 µM), hits mostly inhibitors; 4.4% of 390,000 active; AID 504339; further: nearly all actives have a fitted effect of over 50% in size
G9a block: inhibitors of human histone lysine methyltransferase G9a. Q96KQ7. 8.8% of 350,000 active. G9a H3K9 monomethylation, AlphaScreen, 2 h. AID 504332. Potency, µM (series often up to 102 µM), hits mostly inhibitors; further: nearly all actives have a fitted effect of over 75% in size
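Methyltransferase reactions run at room temperature for 2 h (20 nM enzyme, 500 nM biotin-H3K9 peptide, 20 uM SAM) after a 15 min compound preincubation; product detected by AlphaScreen beads and anti-H3K9me1 antibody.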
Six1-Eya2 inh: Six1/Eya2 interaction inhibition | Q15475+O00167 | AlphaScreen GST-Six1/His-Eya2 binding, biochemical; stronger effect = lower value | activity change, % (test concentration not listed) | 0.56% of 360,000 active | AID 651725; in the data active means activity change below about -65%; inconclusive means mostly about -30% to -63%
Target sequence (O00167 whole entry, looked up): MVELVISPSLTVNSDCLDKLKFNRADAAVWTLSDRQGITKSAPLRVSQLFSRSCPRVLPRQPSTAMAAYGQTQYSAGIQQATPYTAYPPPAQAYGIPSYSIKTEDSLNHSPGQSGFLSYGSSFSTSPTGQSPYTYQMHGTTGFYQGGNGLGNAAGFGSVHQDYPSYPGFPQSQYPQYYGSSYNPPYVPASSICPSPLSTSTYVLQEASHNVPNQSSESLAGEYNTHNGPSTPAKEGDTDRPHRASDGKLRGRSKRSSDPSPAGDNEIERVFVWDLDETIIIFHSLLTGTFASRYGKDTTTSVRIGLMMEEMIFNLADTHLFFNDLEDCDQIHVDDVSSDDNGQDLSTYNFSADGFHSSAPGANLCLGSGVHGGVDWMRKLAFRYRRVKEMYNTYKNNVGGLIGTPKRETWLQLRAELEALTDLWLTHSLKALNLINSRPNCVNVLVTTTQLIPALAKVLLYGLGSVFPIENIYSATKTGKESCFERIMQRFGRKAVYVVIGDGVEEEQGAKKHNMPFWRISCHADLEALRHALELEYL
Target sequence (Q15475 whole entry, looked up): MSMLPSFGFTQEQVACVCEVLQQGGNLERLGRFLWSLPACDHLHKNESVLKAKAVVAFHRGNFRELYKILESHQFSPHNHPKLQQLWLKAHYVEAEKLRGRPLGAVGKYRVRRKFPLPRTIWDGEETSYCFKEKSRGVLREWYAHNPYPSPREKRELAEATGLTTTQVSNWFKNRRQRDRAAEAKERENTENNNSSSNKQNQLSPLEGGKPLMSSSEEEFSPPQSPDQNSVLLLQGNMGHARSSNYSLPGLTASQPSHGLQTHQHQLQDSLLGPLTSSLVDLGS
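Six1/Eya2 binding was read as AlphaScreen signal after compounds were pinned into GST-Six1 plus His-tagged Eya2 (5X stock 250/500 nM) in pH 8.0 Tris/NaCl/TCEP buffer, beads added, then incubated 1 h, 37 C, dark.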
BAZ2B inh: BAZ2B (human) inhibition | 4.4% of 360,000 active | Potency, µM (doses to about 114 µM), hits mostly inhibitors | Q9UIF8 | AlphaScreen BAZ2B-H3K14Ac peptide displacement; further: nearly all actives have a fitted effect of over 60% in size
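BAZ2B 50 nM plus b-H3(5-23)K14Ac 50 nM, PBS pH 7.4/0.01% Tween-20, 30 min RT; compound added (max 110 uM), 30 min RT; streptavidin donor/Ni-chelate acceptor beads 10 ug/mL final, 20 min dark; AlphaScreen read.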
Large screens that a line does not name were inactive. Sampled rows, rich in hits. Any-hit rate of the full collection: about 10%. Unless noted, the call rests on the fitted dose curve; in most records, active means well fitted inhibition curve with a large enough effect; inconclusive means small, poorly fitted or top-dose-only effect; inactive means no such curve, though single readings can be large or run the other way.

O=c1c(N2CCOCC2)coc2ccccc12	G9a block 3.5µM (no result: CtBP-E1A blk)
CCc1ccccc1NC(=O)CC(C)n1nc(C)cc1C (centres undefined)	none (no result: CtBP-E1A blk, Six1-Eya2 inh)
CC(C)(C)NC[C@H](O)COc1cccc2c1C[C@@H](O)[C@@H](O)C2	none (no result: CtBP-E1A blk, HP1b binding inh, JMJD2A Tudor inh, Six1-Eya2 inh, BAZ2B inh)
CC(C)(C)c1ccc(C(=O)/C(C#N)=C/c2cccs2)cc1	HP1b binding inh inconclusive, JMJD2A Tudor inh inconclusive, G9a block inconclusive, BAZ2B inh 50µM
CCCCCCCCOc1ccc(C(=O)O)cc1	none
C=CCn1c(SCC(=O)c2ccccc2)nnc1-c1cc2ccccc2o1	G9a block 50.1µM
O=C1NN(c2ccc(F)cc2)C(=O)/C1=C\C=C\c1ccco1	JMJD2A Tudor inh inconclusive, G9a block inconclusive
CCc1ccccc1NC(=O)CN(C)Cc1nc(N)nc(Nc2ccccc2C)n1	JMJD2A Tudor inh inconclusive
COc1ccc(-c2n[nH]c(=S)n2C2CCCCC2)cc1	JMJD2A Tudor inh 7.1µM, G9a block 2.5µM
COc1ccccc1-c1nc(NC(C)=O)n[nH]1	none
O=C(CN1CCC(O)(c2cccc(F)c2)CC1)NCCc1c[nH]c2ccccc12	none (no result: CtBP-E1A blk)
Nc1nonc1C(=O)NCCNCc1cccc(Cl)c1Cl	none (no result: CtBP-E1A blk, Six1-Eya2 inh)
O=C(CSc1nc(-c2ccccc2)c(-c2ccccc2)[nH]1)NCCN1C(=O)CSC1=O	JMJD2A Tudor inh inconclusive, G9a block inconclusive, BAZ2B inh inconclusive
COc1ccc(N2CC(C(=O)Nc3nnc(SCC(=O)Nc4ccc(NC(C)=O)cc4)s3)CC2=O)cc1 (centres undefined)	none (no result: HP1b binding inh, JMJD2A Tudor inh, G9a block, BAZ2B inh)
CCOc1ccc(OCc2ccc(C(=O)N/N=C(\C)c3ccccn3)cc2)cc1	CtBP-E1A blk inconclusive, Six1-Eya2 inh inconclusive, BAZ2B inh inconclusive
COCCN(Cc1cc2cc3c(cc2nc1Cl)OCO3)C(=O)c1ccc(C)cc1	BAZ2B inh 10µM (no result: CtBP-E1A blk)
CCN1CCc2nc(NC(=O)c3ccccc3)sc2C1	G9a block inconclusive
COC(=O)C1CCN(C(c2ccc(OC)c(OC)c2)c2sc3nc(C)nn3c2O)CC1 (centres undefined)	G9a block inconclusive
COc1ccc(Cn2c(=S)[nH]c3ccsc3c2=O)cc1	G9a block 8.9µM
COc1cc(C(c2sc3nc(C)nn3c2O)N2CCc3ccccc3C2)cc(OC)c1OC (centres undefined)	G9a block 22µM
O=c1[nH][nH]c2c(N=Cc3ccccc3O)ccc(F)c12	CtBP-E1A blk -91, HP1b binding inh 11µM, JMJD2A Tudor inh inconclusive, G9a block 8.9µM, Six1-Eya2 inh inconclusive, BAZ2B inh 10µM
O=C(CNCc1ccc(F)cc1)Nc1ccc(C(=O)N2CCCCC2)cc1	HP1b binding inh inconclusive, JMJD2A Tudor inh 1.1µM, G9a block 10µM, BAZ2B inh 32µM
OC(COc1ccc(C2C=CCC2)cc1)CN1CCCCC1 (centres undefined)	G9a block 40µM
O=C(N/N=C/c1ccc(Br)s1)c1ccccc1[N+](=O)[O-]	none
O=C(c1ccc(OC2CCN(Cc3ccccc3C(F)(F)F)CC2)cc1)N1CCCCC1	G9a block inconclusive
Cc1cccc(N=N/C(=C\O)C(=O)c2ccc(Br)cc2)c1	JMJD2A Tudor inh inconclusive, G9a block 11µM, BAZ2B inh inconclusive
O=C(CN1CCN(Cc2ccc(F)cc2)C1=O)NCc1ccccc1	none (no result: CtBP-E1A blk, Six1-Eya2 inh)
CCc1nnc(NC(=O)C2Cc3ccccc3CN2S(=O)(=O)c2cccs2)s1 (centres undefined)	G9a block 14µM
CCOc1cc(/C=N/NC(=O)CSc2cccc3cccnc23)ccc1O	CtBP-E1A blk -74, Six1-Eya2 inh -66
Cc1cc(C)nc(N/N=C/c2ccc(Cl)cc2)n1	G9a block 44.7µM (no result: CtBP-E1A blk)
COc1ccccc1N1CCN(C(=O)c2ccc3[nH]c4c(c3c2)CCCC4)CC1	HP1b binding inh inconclusive, JMJD2A Tudor inh 50µM, G9a block inconclusive, BAZ2B inh 45µM
O=C(Nc1ccc(N2CCCC2)c(Cl)c1)c1cccnc1	G9a block 8.91µM
O=C(O)c1cnn(-c2ccccc2)c1-c1ccncc1	G9a block 50µM, BAZ2B inh inconclusive
COc1ccccc1NC(=O)C1=C(C)Nc2nc(SCc3cc(C)ccc3C)nn2C1c1ccccc1 (centres undefined)	none (no result: CtBP-E1A blk, Six1-Eya2 inh)
CCc1cccc2c1NC(=O)[C@]21[C@@H]2C(=O)N(Cc3ccccc3)C(=O)[C@@H]2[C@@H]2CCCN21	G9a block 44.7µM
Cc1nc(C)c(-c2csc(NCc3ccccc3)n2)s1	HP1b binding inh inconclusive, JMJD2A Tudor inh inconclusive, G9a block 50.1µM, BAZ2B inh 50.1µM
COC(=O)c1sccc1NC(=S)Nc1cc(C)ccc1OC	JMJD2A Tudor inh inconclusive, G9a block 50.1µM (no result: CtBP-E1A blk, BAZ2B inh)
Cc1[nH]c(=O)n(C(C)C)c(=O)c1Br	none (no result: G9a block, BAZ2B inh)
CNc1ccccc(C(=O)/C=C/c2ccccc2OC)c1=O	JMJD2A Tudor inh inconclusive, G9a block 4.5µM, BAZ2B inh 50µM
Cc1nn(CC(=O)Nc2sc3c(c2C#N)CCC(C(C)(C)C)C3)c(C)c1[N+](=O)[O-] (centres undefined)	G9a block 44.7µM
COc1ccc(OC)c(NC(=O)c2cn(C)c(=O)c3cc(OC)c(OC)cc23)c1	G9a block 40µM
CC1=C(C(N)=O)C(c2ccccc2Br)n2ncnc2N1 (centres undefined)	none (no result: CtBP-E1A blk, Six1-Eya2 inh)
CC(/C=C/C=C(\C)C(=O)O[C@@H]1O[C@H](CO[C@@H]2O[C@H](CO)[C@@H](O)[C@H](O)[C@H]2O)[C@@H](O)[C@H](O)[C@H]1O)=C\C=C\C=C(C)\C=C\C=C(/C)C(=O)O[C@@H]1O[C@H](CO[C@@H]2O[C@H](CO)[C@@H](O)[C@H](O)[C@H]2O)[C@@H](O)[C@H](O)[C@H]1O	G9a block 18µM (no result: CtBP-E1A blk, HP1b binding inh, JMJD2A Tudor inh, Six1-Eya2 inh, BAZ2B inh)
Cc1ccc(OCCCn2ccnc2)cc1C	BAZ2B inh inconclusive
CCOC(=O)c1ccc2c(c1)n(CC)c(/C=C/N(C)c1ccccc1)[n+]2CC	HP1b binding inh inconclusive, BAZ2B inh inconclusive
Cc1ccc(NC(=O)/C(=C\c2ccc([N+](=O)[O-])cc2)NC(=O)c2ccccc2)cc1	none
Cc1ccc(-n2c([C@@H]3C[C@H]3c3ccccc3)n[nH]c2=S)cc1	G9a block 0.5µM
C/C(=N\NC(=O)C1COc2ccccc2O1)c1ccccn1 (centres undefined)	CtBP-E1A blk -86, JMJD2A Tudor inh 50µM, Six1-Eya2 inh -91, BAZ2B inh 25µM

Compound activity as filed in PubChem.
